Structures are written as SMILES. Where “and” joins values, the source holds several entries; their conditions need not be identical. Equal entries are not always repeated. In all, about 340,000 compounds went through this assay and about 2,100 (0.62%) were called active. These entries were drawn from the full list. Results with a measured potency or affinity are listed apart. Values without a mark were called inactive.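 The calls were made as follows: active = first-screen hits whose inhibition reached a set limit at any dose in the follow-up dose series; inconclusive = inhibition above the set first-screen limit but never retested; inactive = the rest.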

Sequence of Rac GTPase-activating protein 1 (Homo sapiens) (Q9H0H5 whole entry, looked up): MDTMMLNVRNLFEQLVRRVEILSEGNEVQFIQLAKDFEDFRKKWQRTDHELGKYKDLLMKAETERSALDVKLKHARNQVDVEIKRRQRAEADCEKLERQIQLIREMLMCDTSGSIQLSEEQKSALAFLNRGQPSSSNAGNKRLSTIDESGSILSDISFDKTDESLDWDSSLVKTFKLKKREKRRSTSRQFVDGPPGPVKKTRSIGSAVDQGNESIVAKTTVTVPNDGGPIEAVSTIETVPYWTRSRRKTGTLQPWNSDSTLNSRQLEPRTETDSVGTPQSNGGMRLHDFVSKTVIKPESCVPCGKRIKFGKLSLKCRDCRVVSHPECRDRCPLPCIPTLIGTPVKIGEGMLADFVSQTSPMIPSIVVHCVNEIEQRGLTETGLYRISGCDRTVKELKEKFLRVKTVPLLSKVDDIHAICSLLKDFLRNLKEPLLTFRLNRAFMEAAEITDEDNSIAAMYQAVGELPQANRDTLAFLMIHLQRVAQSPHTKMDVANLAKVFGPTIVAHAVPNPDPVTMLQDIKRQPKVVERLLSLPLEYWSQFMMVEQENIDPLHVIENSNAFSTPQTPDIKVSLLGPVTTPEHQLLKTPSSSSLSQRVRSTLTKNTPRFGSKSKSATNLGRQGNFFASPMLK

This assay concerns the target Rac GTPase-activating protein 1 (Homo sapiens) (UniProt Q9H0H5). The experiment in a line: blockers of MgcRacGAP-driven Rac1 GTP hydrolysis – biochemical, ADP Hunter fluorescence, primary and confirmatory, confirmation (AID 624330).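 Also: fluorescence reports GDP produced by GAP-driven GTP hydrolysis.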 The conditions noted are these: MgcRacGAP-stimulated Rac1 GTP hydrolysis, at 30 µM, hits give high values, GST-tagged Rac1 F28L mutant substrate.
The term inhibition denotes the relative decrease from the control value, in per cent. For the compound `C[C@@H](C(=O)OCC(=O)NCCc1ccc(S(N)(=O)=O)cc1)N1C(=O)C2CCCCC2C1=O` (stereo partly drawn), the inhibition is -3.1%.
Under `CCCn1c(=S)[nH]c2cc(Cl)ccc21` stands 9.71%.
Under `COc1ccc2c(c1)-c1c(sn(-c3ccccc3)c1=S)C(C)(C)N2` stands 18.2%.
On to `COc1ccc(-n2sc3c(c2=S)-c2cc(OC)ccc2NC3(C)C)cc1`, for which the inhibition is -3.29%.
As for `Cc1ccc(CNc2nc3ccccc3n2C)cc1`, the inhibition is 13.6%.
Under `CC(C)NC(=O)Nc1ccc2c(c1)C(=O)N([C@H](C)CO)C[C@H](C)[C@@H](CN(C)C(=O)Nc1ccc(C(F)(F)F)cc1)O2` stands 12.5%; under `CCCN(CCC)CCOc1cc(C)ccc1C(C)C`, 18.2%; under `Cc1ccc(C(C)C)c(OCC#CCN2CCOCC2)c1`, 30.8%.
Under `O=C(c1cc2ccccc2oc1=O)N(Cc1ccccc1F)C1CCS(=O)(=O)C1` (stereo not drawn) stands 6.33%.
Under `OCCCNCc1ccc(Cl)cc1Cl` stands -1.18%.
For `COc1ccc(C)cc1NC(=O)n1ncc2cc(Cl)ccc21`, the inhibition is 8.15%.
Under `COc1cc(NC(=O)n2ncc3cc(Cl)ccc32)cc(OC)c1` stands 5.31%.
As for `COc1ccc(S(=O)(=O)Nc2cccc(SC)c2)cc1C(=O)N1CCOCC1`, the inhibition was 9.83%.
Regarding `Cc1ccccc1C(=O)NC(=S)Nc1ccccc1N1CCCC1`, the inhibition was 13.5%.
Under `Cc1ccc(NC2=C([N+](=O)[O-])CS(=O)(=O)C2)cc1` stands 7.24%.
Under `O=[N+]([O-])C1=C(Nc2cccc3ccccc23)CS(=O)(=O)C1` stands 9.69%.
Under `O=[N+]([O-])c1ccc(Nc2ccc(F)cc2)nc1` stands 6.73%.
On to `CC(=O)Nc1ccc(Nc2ccc([N+](=O)[O-])cn2)cc1`, for which the inhibition is 16.8%.
Under `O=C(CSc1ncccn1)Nc1ccc(Cl)c(S(=O)(=O)N2CCOCC2)c1` stands 7.79%.
Under `CCOC(=O)N1CCN(CC(O)COc2c(OC)cccc2OC)CC1` (stereo not drawn) stands 9.23%.
Under `Cc1cc(C(=O)CCC(=O)Nc2ccc(C(N)=O)cc2)c(C)s1` stands 15%.
In the case of `O=C(NC1CCCCC1)c1csnn1`, the inhibition was -0.31%.
Consider `C=CCOc1ccccc1CN1CCCCCC1`, for which the inhibition was 13%.
Under `CS(=O)(=O)N1CCN(Cc2ccccc2C(F)(F)F)CC1` stands 8.59%; under `C=CCOc1ccccc1CN1CCSCC1`, 14.2%.
Under `CCOC(=O)N1CCN(Cc2ccccc2F)CC1` stands 17.8%.
Under `Cc1ccc(S(=O)(=O)N2CCN(Cc3ccccc3C(F)(F)F)CC2)cc1` stands 13%; under `Fc1ccccc1CN1CCCCCCC1`, 10.2%; under `O=S1(=O)CCN(Cc2ccccc2C(F)(F)F)CC1`, 1.13%.
As to `Cc1ccccc1CN1CCN(Cc2ccccc2C(F)(F)F)CC1`, the inhibition was 25.3%.
Under `O=C1CCCC2=C1C(c1cccc(O)c1)C1=C(N2)c2ccccc2C1=O` (stereo not drawn) stands -0.19%; under `Cc1ccc(NC(=O)C2Cc3ccccc3C(=O)O2)cc1` (stereo not drawn), -7.83%; under `O=C(CN(C(=O)CCC(=O)Nc1ccccn1)C1CCCC1)NCc1ccccc1`, 4.99%.
Under `CCOc1ccccc1NC(=O)c1ccc2nc[nH]c2c1` stands 4.69%.
Under `CCN(C(=O)COC(=O)c1ccc(=O)n(Cc2ccccc2)n1)C1CCCCC1` stands 0.9%; under `O=S(=O)(NCC1CCCO1)c1ccc(Br)cc1` (stereo not drawn), 12.2%.
With `CCOc1ccc(CCN2C(=S)N([C@@H](CC(C)C)CN3CCCC3CN3C(=S)NC[C@@H]3Cc3ccc(O)cc3)C[C@@H]2CC(C)C)cc1` (stereo partly drawn), the inhibition was 13.7%.
Consider `Cc1csc(NC(=O)C2CCCN2C(=O)Oc2ccccc2)n1` (stereo not drawn), for which the inhibition was 7.03%.
Regarding `O=C(O)c1ccc(CSc2nnnn2-c2ccc(F)cc2)cc1`, the inhibition was 2.94%.
Under `Cc1cc(SCC(=O)O)nc2ccccc12` stands 5.6% and 2.66%.
Under `Cc1cc(SCC(=O)c2ccc3c(c2)OCO3)nc2ccccc12` stands 6.55%.
Under `Cc1cc(C)nc(SCC(=O)c2ccc(F)cc2)n1` stands 3.61%; under `COc1ccc(-n2nnnc2SCC(=O)c2ccc(O)c(O)c2)cc1`, 9.34%; under `Cc1cc(C)nc(SCC(=O)c2ccc(C)c(C)c2)n1`, -8.22%.
As for `COCCN(CC(=O)NCc1ccc(OC)cc1)C(=O)CCC(=O)Nc1nccs1`, the inhibition was 9.76%.
Under `COc1ccc(/C=C/C(=O)Oc2cc(C)[nH]c(=O)c2[N+](=O)[O-])cc1OC` stands -3.35%; under `O=C(/C=C/c1ccc2c(c1)OCO2)NCCS(=O)(=O)N1CCN(c2ccccc2)CC1`, -2.85%.
`Cc1cc(C)n(-c2cc(C)c(C)cc2Br)n1`: the inhibition was 4.26%.
Under `COc1ccc(-c2csc(Nc3cc(C)ccn3)n2)cc1OC` stands 13.4%; under `Cc1ccnc(Nc2nc(-c3ccccc3)cs2)c1`, 12.8%.
Under `Cc1ccnc(Nc2nc(-c3ccc(F)cc3)cs2)c1` stands 7.49%; under `Cc1ccnc(Nc2nc(-c3ccc(Cl)cc3)cs2)c1`, 4.43%; under `C[C@]12c3[nH]c4cc(-c5ccco5)ccc4c3CCN1C(=O)[C@@H](CC(=O)NCc1cccc(C(F)(F)F)c1)C[C@@H]2C(=O)N1CCCCC1`, 10.5%.
Under `CC(C)NC(=O)c1ccc(N(Cc2ccccc2)S(C)(=O)=O)cc1` stands 4.09%; under `O=S(=O)(NCC1(N2CCOCC2)CCCCC1)c1ccccc1Cl`, -7.11%.
As to `CN1CCN(CCCC(=O)c2ccc(C3CCCC3)cc2)CC1`, the inhibition was 6.04%.
As for `O=C(O)c1cc([N+](=O)[O-])c(N2CCCC2)c([N+](=O)[O-])c1`, the inhibition is 9.56%.
Turning to `CCc1ccc(N(CC(=O)NC(C)(C)C)C(=O)CNC(=O)c2cccs2)cc1`, the inhibition was 11.2%.
On to `CCOC(=O)c1c(NC(=O)CCl)sc(CN(C)C)c1-c1ccccc1`, for which the inhibition is -14%.
Under `Cn1c(=O)c2c(ncn2Cc2cccc(Cl)c2)n(C)c1=O` stands 9.29%.
Under `O=C(CCC1CCCC1)N1CCN(C(=O)C2CC2)CC1` stands -4.27%; under `Cc1ccc(OCC(=O)N2CCCCCCC2)cc1`, 9.5%.
Under `O=C(CCC1CCCC1)N1CCC(N2CCCCCC2)CC1` stands 21.7%; under `O=C(c1ccccc1F)N1CCN(CC2CC3C=CC2C3)CC1` (stereo not drawn), 27.7%.
Regarding `CCN1CCN(CC2CC3C=CC2C3)CC1` (stereo not drawn), the inhibition is 24.6%.
Under `C1=CC2CC1CC2CN1CCN(c2ccccc2)CC1` (stereo not drawn) stands 14.6%; under `Cc1ccc(S(=O)(=O)N2CCN(CC3CC4C=CC3C4)CC2)cc1` (stereo not drawn), 23.4%; under `Cc1ccc(OCC(=O)N2CCN(S(C)(=O)=O)CC2)cc1`, 11.9%.

The values above are taken from PubChem BioAssay AID624330 (Southern Research Specialized Biocontainment Screening …, 2012).
